High-throughput results deposited in PubChem by National Center for Advancing Translational Sciences (NCATS).
The full list was thinned out, with hits kept by preference.
TDP1 cell CPT: growth inhibition of DT40 Tdp1-/-;hTDP1 cells with camptothecin (screen for TDP1 inhibitors); Potency, µM (highest dose often 46.2 µM), for the others: top-dose activity change, negative = growth inhibition, actives largely listed as inhibitors; chicken DT40 Tdp1-/-;hTDP1 cells + 20 nM CPT, ATP luminescence, 48 h; actives 12% (n = 420,000); note: potency is the fitted concentration of half-maximal effect; nearly all actives have a fitted effect of over 55% in size
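Chicken DT40 Tdp1-/- cells stably complemented with human TDP1 were seeded at 400 cells/well in medium containing 20 nM camptothecin, exposed to pin-transferred compounds, and grown at 37 °C for at least 48 hr. Viability was read as ATP luminescence.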
TDP1 cell noCPT: qHTS for Inhibitors of human tyrosyl-DNA phosphodiesterase 1 (TDP1): qHTS in cells in absence of CPT. DT40 Tdp1-/- hTDP1 cells, no CPT, ATP luminescence, 48 h. Potency, µM (series often up to 46.2 µM), for inactives: top-dose activity change, negative = growth inhibition, actives largely listed as inhibitors. actives 15% (n = 420,000). AID 686978, 2013; note: potency is the fitted concentration of half-maximal effect; nearly all actives have a fitted effect of over 55% in size
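Luminescent ATP content (CellTiter-Glo) served as the growth readout. Knockout chicken DT40 cells expressing human TDP1 were exposed to compounds without camptothecin for a minimum 48 hr at 37 °C.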
ALOX12 inh: inhibitors of human 12S-lipoxygenase ALOX12; purified 12hLO, xylenol orange hydroperoxide absorbance; actives 1.1% (n = 580,000); Potency, µM (highest dose often 108 µM), without a hit: at the top dose activity change, negative = inhibition, most hits filed as inhibitors; note: potency is the fitted concentration of half-maximal effect
Target sequence (P18054 whole entry, looked up): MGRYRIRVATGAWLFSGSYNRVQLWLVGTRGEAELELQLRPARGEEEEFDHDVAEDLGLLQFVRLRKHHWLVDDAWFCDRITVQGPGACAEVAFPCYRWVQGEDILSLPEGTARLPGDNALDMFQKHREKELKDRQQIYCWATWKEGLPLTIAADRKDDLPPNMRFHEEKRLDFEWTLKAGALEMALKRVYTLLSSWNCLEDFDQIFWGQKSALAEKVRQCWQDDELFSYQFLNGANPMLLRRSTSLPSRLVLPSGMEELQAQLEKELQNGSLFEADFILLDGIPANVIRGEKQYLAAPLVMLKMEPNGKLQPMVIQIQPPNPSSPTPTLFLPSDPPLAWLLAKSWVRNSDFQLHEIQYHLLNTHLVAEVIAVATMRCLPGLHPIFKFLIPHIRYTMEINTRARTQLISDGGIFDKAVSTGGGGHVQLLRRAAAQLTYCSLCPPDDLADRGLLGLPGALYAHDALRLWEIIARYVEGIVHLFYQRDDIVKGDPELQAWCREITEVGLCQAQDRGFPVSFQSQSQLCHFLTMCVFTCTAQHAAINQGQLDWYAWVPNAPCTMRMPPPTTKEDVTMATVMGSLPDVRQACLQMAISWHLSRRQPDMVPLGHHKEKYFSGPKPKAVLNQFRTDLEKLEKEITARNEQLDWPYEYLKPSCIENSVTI
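Purified human 12hLO (150 nM final) in 25 mM Hepes, 0.01% Triton X-100, pH 7.0 was preincubated 15 min at room temperature with compound. Then 40 uM arachidonic acid was added, 30 min. Hydroperoxide was read by Fe-XO absorbance ratio 573/405 nm.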
HT1080NT lethal: kills 2HG-producing HT-1080-NT fibrosarcoma cells. HT-1080-NT fibrosarcoma viability, CellTiter-Glo ATP luminescence, 48 h. Potency, µM (top dose mostly 46.1 µM), for the others: top-dose activity, negative = less viability, usual class: cytotoxic. actives 1.6% (n = 360,000). AID 686970;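 note: NT is the 2HG producing partner of a matched IDH1 knockdown line; potency is the fitted concentration of half-maximal effect; 0% = DMSO-treated cells and -100% = media-only wells without cells; nearly all actives have a fitted effect of over 55% in size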
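Fibrosarcoma NT cells, 750 per well in 5% FBS RPMI, were exposed to compound for 48 hours. Viability: CellTiter-Glo luminescence.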
IL-1B inflam inh: inhibitors of inflammasome signaling (IL-1 beta secretion) | THP-1 LPS/ATP IL-1B secretion, AlphaLISA, 16 h; active compounds read low | activity change, % at 57.5 µM | actives 4.7% (n = 360,000) | AID 743279; in the data active = activity change below about -50%; inconclusive = mostly about -30% to -49%
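Secreted IL-1B measured by AlphaLISA bead assay after 16 h compound exposure of THP-1 cells; compounds (final up to 57.5 uM) added 1 h before LPS (250 ng/mL) and ATP (1.25 mM) stimulation; lower signal means less secretion.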
HT1080 IDH1KD tx: toxicity to HT-1080 IDH1 knockdown cells (counter line); AID 686971; actives 2% (n = 360,000); HT-1080 IDH1 knockdown viability, ATP luminescence, 48 h; Potency, µM (doses to about 46.1 µM), inactives show top-dose activity, negative = toxicity, usual class: cytotoxic;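 note: potency is the fitted concentration of half-maximal effect; 0% = DMSO wells and -100% = cell-free medium wells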
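% activity derives from luminescence (CellTiter-Glo), normalised to DMSO and no-cell wells. HT-1080-IDH1KD cells, 750/well, had 48 h compound exposure at 37 °C.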
* = called active by the depositor; ? = inconclusive; / = no result given; [ ] = another dose, or the depositor's remark. Unless noted, calls come from the whole dose curve; as a rule, active = well fitted curve in the direction sought with a large enough effect; inconclusive = small, poorly fitted or top-dose-only effect, or another doubt; inactive = no such curve, though single readings can be large; an effect the other way counts as inactive or inconclusive. Unless noted, % is set by controls: 0 for no effect and ±100 for the full control effect.

SMILES	TDP1 cell CPT	TDP1 cell noCPT	ALOX12 inh	HT1080NT lethal	IL-1B inflam inh	HT1080 IDH1KD tx
COc1ccc(C)cc1NCc1ccc([N+](=O)[O-])cc1	-0.5%	-24.5%	4.3%	5.6%	6.0	1.9%
O=C1N[C@H](Cc2ccccc2)COC(=O)[C@H](Cc2ccc(F)cc2)C/C=C\C[C@H]1CC(=O)N(CCO)Cc1ccccc1	?	?	-33.0%	?	-10.3	-29.1%
CC(C)(C)C(=O)N1c2ccccc2CCc2ccccc21	?	?	-14.5%	-0.7%	-8.9	-10.3%
COCc1[nH]nc2c1C(c1ccc(F)cc1)N(Cc1ccccc1)C2=O (stereo not drawn)	/	/	14.8%	/	/	/
CC1CC(C)CN(C(=O)COC(=O)c2ccc3c(c2)OCO3)C1 (stereo not drawn)	-4.2%	-10.2%	0.0%	1.9%	-4.9	-0.1%
C=CCNc1nc(Nc2ccc(OC)cc2OC)nc(OCC)n1	16.4µM*	?	0.0%[57.4 µM]	-6.4%	5.7	-17.8%
CCc1ccc(S(=O)(=O)c2cn(Cc3ccc(OC)cc3)c3cc(OC)c(OC)cc3c2=O)cc1	?	?	3.1%	/	/	/
COc1ccc(-c2csc(N(CCCN(C)C)C(=O)c3ccc(C)cc3)n2)cc1	?	16.4µM*	-10.5%	?	-78.7*	?
CCOc1cc(C(=O)Nc2ccc(C(=O)NCCN(CC)CC)cc2)ccc1OCC(=O)N1CCOCC1	0.0%	-17.4%	-18.4%	13.9%	18.2	9.3%
c1ccc(CC2CCN(c3nnnn3-c3ccccc3)CC2)cc1	-16.2%	-29.7%	-18.9%	-4.9%	-18.2	-2.2%
CCOc1ccc(CCNCc2c(C(=O)O)n(Cc3ccc(C)cc3)c3cc(OC)ccc23)cc1	?	18.4µM*	7.3%	/	/	/
O=[N+]([O-])c1cc(/C=N/Nc2nc3ccccc3[nH]2)c(O)cc1O	4.61µM*	4.61µM*	?	?	61.1	7.31µM*
O=C(NC(=O)c1c(F)cccc1F)Nc1cccc(Oc2ncc(Cl)cn2)c1	?	5.8µM*	-1.0%	-7.2%	0.0	3.1%
Cc1ccc(S(=O)(=O)N2CCCN(c3nc(-c4cccs4)nc4ccccc34)CC2)cc1	12.6µM*	?	/	/	/	/
CCOC(=O)C1CCN(C(=O)c2cccc(NS(=O)(=O)c3ccc(F)c(F)c3)c2)CC1	-10.1%	-11.6%	-14.2%	15.1%	-101.0*	2.5%
Cc1ccc([C@H]2C[C@@H](O)[C@H](n3cc(-c4ccc(F)cc4)nn3)CN2C(=O)C2CCCCC2)cc1	?	23.1µM*	70.8%	-19.1%	-20.0	-26.1%
O=C(Cn1cccc1-c1nc(-c2ccccc2)no1)Nc1ccc(F)c(F)c1	/	/	18.2%	/	/	/
Cc1ccc(S(=O)(=O)NCCc2csc(-c3ccc(Cl)cc3)n2)cc1	11.6µM*	11.6µM*	?	/	/	/
Nc1c(C(=O)Nc2ccccc2F)sc2nc(-c3cccnc3)ccc12	0.4%	?	?	?	-9.9	13µM*
CCCn1nnc(NC(=O)COc2ccc(C(C)CC)cc2)n1 (stereo not drawn)	/	/	13.4%	/	/	/
Cc1sc(N/N=C/c2cccs2)nc1-c1ccccc1	?	18.4µM*	7.1%	-7.6%	0.0	-9.0%
O=c1[nH]c(NNC(=S)NCc2ccccc2)nc2c1C1(CCCCC1)Cc1ccccc1-2	?	-9.7%	35.5µM*	-24.0%	-22.9	-15.9%
O=C(Nc1ccc2c(c1)OCCO2)c1ccc(Cl)cc1	?	20.6µM*	8.8%	-4.1%	-12.3	-1.3%
COCCn1c(C)c(C)c(S(=O)(=O)c2ccccc2)c1N	-24.4%	0.8%	?	3.5%	2.8	10.3%
Clc1ccc(-c2csc(=Nc3ccccc3)n2Cc2ccc3c(c2)OCO3)cc1	20.6µM*	10.3µM*	?	/	/	/
SMILES	TDP1 cell CPT	TDP1 cell noCPT	ALOX12 inh	HT1080NT lethal	IL-1B inflam inh	HT1080 IDH1KD tx
CCNc1nc(-c2ccc(Br)cc2)cs1	/	/	-13.6%	/	/	/
CNc1cccc2c1C(=O)c1ccccc1C2=O	-22.9%	?	-0.9%	-1.4%	-52.4*	-0.8%
COC(=O)N1CCC2(CCN(Cc3ccc(C#N)cc3)CC2)CC1	1.64µM*	?	5.9%[57.4 µM]	/	/	/
COc1ccc2nc(SCC(=O)c3cc(C)n(C4CC4)c3C)[nH]c2c1	/	/	-6.0%	/	/	/
CC(C)(C=O)C1=CC(=O)c2ccccc2C1=O	0.184µM*	0.411µM*	39.8µM*	-29.3%	-102.5*	13µM*
Cc1ccnc(NC(=O)c2cc(-c3ccc(Cl)s3)nc3ccccc23)c1	10.3µM*	18.4µM*	-26.7%	-20.5%	10.6	-3.1%
CCOC(=O)CCn1c(=O)c2c(nc(Br)n2Cc2ccccc2)n(C)c1=O	-15.0%	-50.8%	-1.3%	-2.7%	11.5	-1.5%
O=c1oc2ccc(Cl)cc2nc1/C=C(\O)c1ccco1	?	18.4µM*	227.9%	-18.2%	-4.2	-20.1%
CC(=O)N1CCN(C(=O)c2cc(-c3cccc4ccccc34)nc3ccccc23)CC1	14.6µM*	16.4µM*	-23.4%	-3.7%	-5.6	-6.8%
COc1cc(C=C2CN(C)C(=O)C2=O)ccc1O	15.0%	-3.8%	?	0.6%	-16.5	6.8%
CC(=O)c1ccc(N2C(=O)N(CC(=O)c3ccc(F)cc3)c3ccccc3S2(=O)=O)cc1	-22.9%	?	4.0%	/	/	/
Cc1ccc(F)c(S(=O)(=O)NC(=O)C2(C)CCN2C(=O)c2cccc3ccccc23)c1 (stereo not drawn)	-5.6%	-1.4%	-3.3%	8.7%	25.9	?
COC(=O)COc1cccc(NS(=O)(=O)c2cccc([N+](=O)[O-])c2)c1	1.5%	3.3%	-20.7%	0.1%	-194.2*	4.1%
